Screening results: PubChem BioAssay, National Center for Advancing Translational Sciences (NCATS)
PNC inhibitor: perinucleolar compartment assembly inhibition; AID 2417; activity change (PNC), negative = inhibition, % at 10 µM; PC3M PTB-GFP, PNC prevalence imaging, 16 h; stronger effect = lower value; actives 3.1% (n = 140,000);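 active = readout at or below -70, meaning at least 70% loss of cells showing the perinucleolar compartment, a nuclear body marking cancer cells; inconclusive = readout between -30 and a set limit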;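 note: plate controls were DMSO wells for no effect and camptothecin positive control wells for full effect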
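PC3M cells stably expressing PTB-GFP, 750–1000 cells/well, treated 16 h at 37 °C with compound (23 nl of library stock), in duplicate. After paraformaldehyde fixation and Hoechst stain, imaged at 20x; PNC prevalence scored by image analysis.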
IMPase Li inh: cell-permeable IMPase inhibitors with lithium potentiation | actives 0.35% (n = 210,000) | Potency, µM (top dose mostly 59.4 µM), without a hit: at the top dose activity, negative = IMPase inhibition, hits mostly inhibitors | CHO-M1 cells, IP1 TR-FRET (IP-One), carbachol + lithium;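 note: IP1 builds up when IMPase is blocked and the TR-FRET signal falls; potency is the fitted concentration of half-maximal effect; plate controls were basal vehicle for no effect and high inhibitor control for full effect; nearly all actives have a fitted effect of over 50% in size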
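Readout is a homogeneous TR-FRET IP1 immunoassay (Ex 320, Em 665 and 620), where raised cytosolic IP1 lowers signal. Cells were CHO-M1 treated 30 min at 37C with test compounds plus a little lithium; AC50 values came from Hill-equation fitting.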
12-hLO inh: blocks human 12-lipoxygenase activity | purified 12-hLO, xylenol orange hydroperoxide absorbance | Potency, µM (titrated, usually from 57.1 µM), inactives show top-dose activity change, negative = inhibition, usual class: inhibitors | actives 0.12% (n = 150,000); note: potency is the fitted concentration of half-maximal effect; nearly all actives have a fitted effect of over 55% in size
Target sequence (P18054 whole entry, looked up): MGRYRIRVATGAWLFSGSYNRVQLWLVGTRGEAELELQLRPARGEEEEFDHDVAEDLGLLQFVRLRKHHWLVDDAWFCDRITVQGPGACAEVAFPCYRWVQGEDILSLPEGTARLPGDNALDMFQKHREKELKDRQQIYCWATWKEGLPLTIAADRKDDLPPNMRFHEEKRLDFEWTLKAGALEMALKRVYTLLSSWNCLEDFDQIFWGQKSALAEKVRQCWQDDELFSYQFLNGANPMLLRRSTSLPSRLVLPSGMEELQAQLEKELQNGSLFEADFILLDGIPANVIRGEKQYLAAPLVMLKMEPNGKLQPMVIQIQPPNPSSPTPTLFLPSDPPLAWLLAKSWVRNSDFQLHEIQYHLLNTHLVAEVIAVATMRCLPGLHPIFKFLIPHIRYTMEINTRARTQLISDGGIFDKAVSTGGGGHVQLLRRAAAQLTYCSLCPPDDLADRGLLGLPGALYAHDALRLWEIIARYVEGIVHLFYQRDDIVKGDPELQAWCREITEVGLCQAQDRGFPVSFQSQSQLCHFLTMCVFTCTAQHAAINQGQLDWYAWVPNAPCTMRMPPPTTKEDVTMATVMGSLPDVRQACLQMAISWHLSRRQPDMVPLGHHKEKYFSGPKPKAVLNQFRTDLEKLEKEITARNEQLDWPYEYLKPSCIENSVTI
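Lipoxygenase turnover measured by absorbance at 573 and 405 nm after Fe-XO development. Human 12hLO 150 nM, arachidonate 40 uM, pH 7.0 Hepes buffer with detergent; 15 min compound preincubation, 30 min reaction.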
IMPase inh: cell-permeable inhibitors of inositol monophosphatase (IMPase). P97697. CHO-M1 cells, IP1 accumulation, HTRF TR-FRET ratio. inhibition (IP1 accumulation), % at 46.1 µM. 120,000 tested, under 10 active. AID 901; active = well fitted curve in the direction sought with a large enough effect in the signal ratio, not every such curve was filed as active; inconclusive = small, poorly fitted or top-dose-only effect, or a change in a side signal; inactive = no such curve, though single readings can be large or run the other way; the % refers to the signal ratio;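 note: cells stimulated with carbachol in lithium chloride buffer; plate controls were DMSO basal wells for no effect and reference inhibitor wells for full effect; higher means more IMPase inhibition seen as more IP1 and lower FRET ratio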
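The IP-One HTRF competitive assay in carbachol-stimulated CHO-M1 cells quantifies cellular IP1. Compounds spanned up to 46 uM final, and activity is expressed as AC50 from concentration-response fits of the ratio and donor data.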
ALDH1A1 inh: ALDH1A1 (human) enzyme inhibition | P00352 | Purified ALDH1A1, NADH fluorescence, propionaldehyde substrate | Potency, µM (highest dose often 75.3 µM), inactives show at the highest dose activity, negative = inhibition, usual class: inhibitors | actives 7.3% (n = 220,000) | AID 1030; active = well fitted inhibition curve with a large enough effect, not every such curve was filed as active; inconclusive = small, poorly fitted or top-dose-only effect, or another doubt; inactive = no such curve, though single readings can be large or run the other way;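 note: potency is the fitted concentration of half-maximal effect; plate controls were no enzyme wells and a reference inhibitor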
HPGD inh: blocks human HPGD enzyme activity | P15428 | purified HPGD, NADH fluorescence kinetic, PGE2 substrate | Potency, µM, for inactives: at the top dose activity change, negative = inhibition, actives largely listed as inhibitors | actives 4.3% (n = 150,000); active = well fitted inhibition curve with a large enough effect, not every such curve was filed as active; inconclusive = small, poorly fitted or top-dose-only effect, or another doubt; inactive = no such curve, though single readings can be large or run the other way; note: potency is the fitted concentration of half-maximal effect
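20 nM HPGD preincubated 15 min at room temperature with compound in 50 mM Tris-HCl pH 8, 0.01% Tween 20. Started with 1 mM NAD+ and 30 uM prostaglandin E2; NADH fluorescence (360/450 nm) read 5 times over 30-s intervals, last minus first.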
* = called active by the depositor; ? = inconclusive; . = not tested or not shown; [ ] = dose if it differs, or a comment. Compounds with a hit are over-represented: about 11% of the library has one in this group of screens. Unless noted, calls come from the whole dose curve; as a rule, active = well fitted curve in the direction sought with a large enough effect; inconclusive = small, poorly fitted or top-dose-only effect, or another doubt; inactive = no such curve, though single readings can be large; an effect the other way counts as inactive or inconclusive. Unless noted, % is set by controls: 0 for no effect and ±100 for the full control effect.

SMILES	PNC inhibitor	IMPase Li inh	12-hLO inh	IMPase inh	ALDH1A1 inh	HPGD inh
O=C(O)CSc1cc(-c2ccccc2)nc2ccccc12	.	-24%	-5%[11.4 µM]	.	-4%[13.5 µM]	3%
CC1(C)N=C(SCC(=O)Nc2ccc(Cl)cc2Cl)C(c2ccccc2)=N1	-24	36%[38.3 µM]	-2%	11	?	-13%
COCCN1C(=O)C(O)=C(C(C)=O)C1c1ccc(F)cc1 (centres undefined)	-17	?	-2%	-9	14µM*	?
Clc1ccccc1-c1nn2c(-c3ccncc3)nnc2s1	4	22%[38.3 µM]	2%	11	11µM*	11µM*
COc1ccc(NS(=O)(=O)c2cc(-c3nnnn3C)ccc2OC)cc1	26	-3%[38.3 µM]	2%	3	0.79µM*	-6%
CCCc1[nH]n(-c2ccc([N+](=O)[O-])cc2)c(=O)c1C=NCCc1ccc(OC)c(OC)c1	.	6%	.	.	1.8µM*	.
CCCN(CCC)C[C@@H]1CCCCN1CCNC(=O)N1c2ccccc2C(=O)Nc2cccnc21	.	32%	-1%	18	1%	-8%
COCC(=O)Nc1ccc(N(C)C)cc1	-81*	28%[38.3 µM]	-6%	1	7%	?
O=C(Nc1cccc(S(=O)(=O)N2CCCC2)c1)c1ccc2c(=O)n3c(nc2c1)CCCCC3	?	18%	1%	.	3.5µM*	-6%
O=C(Nc1ccc(S(=O)(=O)Nc2ncccn2)cc1)c1cnc(Cl)c(Cl)c1	.	1%	.	.	0%	.
O=C(OCc1nnc(-c2ccccc2)o1)C1CC(=O)N(Cc2ccco2)C1 (centres undefined)	.	-8%	.	.	15µM*	.
O=c1c2cc(Cl)ccc2[nH]c(=S)n1Cc1ccco1	13	-6%[38.3 µM]	-9%	1	11µM*	-20%
CC(=O)OC1C=C[C@]2(C)C(CC(OC(C)=O)[C@@]3(C)C4=CC(=O)OC(c5ccoc5)[C@]4(C)CCC23)C1(C)C (some centres undefined)	.	9%	-2%	.	2%	-7%
O=C(c1ccco1)N1CCN(Cc2nc(Cc3ccccc3)no2)CC1	.	7%	.	.	22µM*	.
COc1cc(C(=O)OC2CC[C@]3(C)C4CCC5[C@]6(O)CC(O)[C@]7(O)C(CN8CC(C)CCC8[C@]7(C)O)[C@]6(O)C[C@@]53O[C@]24O)cc(OC)c1OC (some centres undefined)	.	20%	-4%	.	2%	-4%
C[C@@H]1C[C@@H]2[C@H]3CCC4=CC(=O)C=C[C@]4(C)[C@]3(Cl)[C@@H](O)C[C@@]2(C)[C@@]1(O)C(=O)CO	.	.	-2%	2	.	.
O=C(CCN1CCOCC1)NNC(=S)NC(=O)c1ccc(Br)cc1	.	-4%	.	.	?	.
N#Cc1c(NC(=S)NC(=O)C2CCCC2)sc2c1CCCCC2	?	.	0%	-4	10µM*	.
Cc1ccc(C(=O)Nc2ccccc2N2CCOCC2)c(C)c1	.	.	0%	.	13%	-7%
O=C(NCc1ccco1)C(=O)NCC1OCCCN1S(=O)(=O)c1ccccc1 (centres undefined)	-4	-2%	0%	.	14µM*	-16%
NS(=O)(=O)c1cc([C@@]2(O)NC(=O)c3ccccc32)ccc1Cl	.	2%	-5%[25.6 µM]	-10[20.6 µM]	-4%[20.9 µM]	-9%
COc1ccc(O[C@H]2C=C[C@@H](c3ccccc3)O[C@H]2COC(=O)CC/C(C)=N\OC[C@@H](O)COCc2ccco2)cc1	.	.	.	.	-15%[13.5 µM]	.
O=S(=O)(CCc1ccccc1)c1nc2ccccc2s1	.	21%	.	.	-5%	-11%
COc1ccc2c(c1)c(CC(=O)O)c(C)n2Cc1ccc(F)cc1	.	-7%	-8%	?	-4%	-18%
CCOCCCNC(=O)C(c1ccc(OC)cc1)N(Cc1cccs1)C(=O)CNC(C)=O (centres undefined)	.	2%	.	.	-5%	.
SMILES	PNC inhibitor	IMPase Li inh	12-hLO inh	IMPase inh	ALDH1A1 inh	HPGD inh
C=CCN1C(=O)C(Cc2ccc(OCC)cc2)S/C1=N\N=C\c1cccs1 (centres undefined)	13	9%[38.3 µM]	-6%	11	4.5µM*	-13%
CCCCC(CC)COCC1CO1 (centres undefined)	.	12%	1%	.	13µM*	-7%
Cc1ccc(C(=O)CSc2nnc(-c3c[nH]c4ccccc34)o2)cc1	0	21%[38.3 µM]	0%	-4[1.84 µM]	5%	-10%
CCOC(=O)c1c(NC(=O)CSc2cccc[n+]2[O-])sc(C(=O)Nc2ccccc2)c1C	.	11%	.	.	28µM*	.
CCCC[C@@H]1C[C@H]1[C@@H](NP(=O)(c1ccccc1)c1ccccc1)c1ccccc1OC	.	24%	2%	.	8%	-13%
Cc1nc(SCC(=O)NC(C)c2ccccc2)c2oc3ccccc3c2n1 (centres undefined)	61	8%[38.3 µM]	-3%	4	-7%	-12%
CCN(CC)S(=O)(=O)c1cc(NC(=O)COC(=O)CCC(=O)c2ccc(F)cc2)ccc1C	-25	-2%	-2%	.	1%	-19%
Cc1ccc(-c2nnc(Nc3ccc(C(=O)N(C)C)cc3)c3ccccc23)cc1S(=O)(=O)N(C)C	.	.	.	4	.	.
Cc1cccc(N2CC(C(=O)OCC(=O)c3ccc(OC(=O)c4cccs4)cc3)CC2=O)c1C (centres undefined)	-83*	3%[38.3 µM]	-1%	-4	-2%	-13%
Cc1ccco1	.	-3%	-2%	.	3%	-8%
O=c1[nH][nH]c(=S)n1C1CCCCC1	.	.	.	.	1.3µM*	.
O=C(NNc1nc2cc3c(cc2s1)OCCO3)c1ccc(F)cc1	.	2%	.	.	0%	.
COc1cc(/C=C2/SC(=O)N(Cc3ccccc3Cl)C2=O)ccc1OCc1ccncc1	26	1%[38.3 µM]	1%	0	0.45µM*	1%
CC(=O)C[C@H](c1ccc([N+](=O)[O-])cc1)c1c(O)c2ccccc2oc1=O	.	-14%	-4%[25.6 µM]	-4[20.6 µM]	11%[20.9 µM]	-11%
CCCCn1c(NCc2ccncc2)nc2ccccc21	.	12%	.	.	18%	.
C=CCN1C(=O)/C(=C2/C(=O)N(CC(=O)O)c3ccccc32)S/C1=N/c1nccs1	-15	1%[38.3 µM]	-26%	3	-14%	-26%
Cc1cc(N2CCCC2)nc(SCC(=O)c2ccccc2)n1	317	11%	-3%	-1	-4%	-8%
CN(C)S(=O)(=O)c1ccc(Cl)c(NC(=O)COC(=O)c2ccc3c(c2)NC(=O)CS3)c1	.	.	.	.	3.5µM*	.
CCN(CC)S(=O)(=O)c1ccc(Cl)c(NC(C)=O)c1	.	7%	.	.	?	.
O=C(NCC1CCCO1)c1ccc(COc2ccc(F)cc2)o1 (centres undefined)	-20	30%[38.3 µM]	-9%	13	10µM*	25µM*
O=C(c1cccs1)N(Cc1ccco1)Cc1cc2ccccc2[nH]c1=O	-117*	18%[38.3 µM]	-9%	6	?	-14%
Cc1ccc(O)c(C(=O)c2cnc3c(c2)COc2ccccc2-3)c1	?	10%	1%	8	?	13µM*
